# Bioassay records (PubChem BioAssay)
# Pf growth 96h – Primary qHTS for delayed death inhibitors of the malarial parasite plastid, 96 hour incubation | P. falciparum luciferase reporter growth, 96 h | Potency, µM (titrated, usually from 28.7 µM), for the others: at the top dose activity change, negative = inhibition, hits mostly inhibitors | 320,000 tested, 6.9% active | AID 504834, 2011; active means well fitted inhibition curve with a large enough effect; inconclusive means small, poorly fitted or top-dose-only effect, or another doubt; inactive means no such curve, though single readings can be large or run the other way; further: potency means the concentration at half of the fitted maximal effect; on the % scale 0 is the no-effect control and ±100 the full control effect
#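 Readout is luminescence from an integrated firefly luciferase in P. falciparum. Red cells, 2% hematocrit and 0.05% parasitemia final, were cultured with compound through two parasite generations (96 hours) at 37 C, 5% CO2.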
# NS1 inh – qHTS Assay for Inhibitors of Influenza NS1 Protein Function. Potency, µM (series often up to 46.1 µM), for inactives: top-dose activity, positive = more growth. 270,000 tested, 0.4% active. AID 2326, 2010; further: potency means the concentration at half of the fitted maximal effect; actives are rising curves; nearly all actives have a fitted effect of over 50% in size
#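 OD600 was taken as the measure of yeast growth restored by compound in an NS1-expressing S. cerevisiae strain. Cells had been washed out of glucose medium and diluted 1:100 into galactose -URA medium, pH 6.0.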
# Pf growth 48h – Primary qHTS for delayed death inhibitors of the malarial parasite plastid, 48 hour incubation. 310,000 tested, 5.9% active. P. falciparum luciferase growth in erythrocytes, 48 h. Potency, µM (top dose mostly 28.7 µM), for the others: top-dose activity change, negative = inhibition, most hits filed as inhibitors; active means well fitted inhibition curve with a large enough effect; inconclusive means small, poorly fitted or top-dose-only effect, or another doubt; inactive means no such curve, though single readings can be large or run the other way; further: potency means the concentration at half of the fitted maximal effect; on the % scale 0 is the no-effect control and ±100 the full control effect
#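 Read-out is firefly luciferase luminescence from an integrated reporter in P. falciparum, so falling signal marks reduced parasite growth. Infected erythrocytes were at 2% hematocrit and 0.1% parasitemia (final) in Albumax-supplemented RPMI 1640.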
# Cycloheximide cs – Cycloheximide Counterscreen for Small Molecule Inhibitors of Shiga Toxin; cell reporter, cycloheximide protein synthesis inhibition counterscreen; max response, %; 300,000 tested, 12% active; AID 2314, 2010; in the data active means max response mostly above about 13%, no sharp cut-off; inactive means mostly below about 14%; further: read at 38.3 µM for the half of the compounds with a filed dose; 0% is about no effect
# SARS PLP yeast – qHTS of Yeast-based Assay for SARS-CoV PLP. S. cerevisiae expressing SARS-CoV PLpro, growth rescue. Potency, µM (series often up to 32.9 µM), without a hit: top-dose activity, positive = growth rescue, hits mostly activators. 330,000 tested, 0.19% active. AID 485353, 2010; further: potency means the concentration at half of the fitted maximal effect; 0% is about no effect; nearly all actives have a fitted effect of over 55% in size
# Shiga toxin inh – A qHTS for Small Molecule Inhibitors of Shiga Toxin. 290,000 tested, 9.2% active. inhibition, % at 38.7 µM. AID 2315, 2010. Vero cells, Shiga toxin protein synthesis inhibition reporter; in the data active means inhibition mostly above about 28%, no sharp cut-off; inactive means mostly below about 43%; further: 0% is about no effect
# An asterisk follows results filed as active; ? = inconclusive; / = not tested or not shown; + = active, no number. Compounds with a hit are over-represented: about 21% of the library has one in this group of screens. Unless noted, the call rests on the fitted dose curve.
SMILES,Pf growth 96h,NS1 inh,Pf growth 48h,Cycloheximide cs,SARS PLP yeast,Shiga toxin inh
Cn1ccnc1C1CCCCN1Cc1nc(-c2ccc(Cl)cc2)no1 (stereo not given),?,-6%,12µM*,1,1%,-14
CCCn1nnnc1NCc1ccccc1C,-3%,7%,2%,-2,-2%,-5
O=C(c1ccccc1)N1CCN(c2nc3ccc([N+](=O)[O-])cc3s2)CC1,-19%,0%,-3%,4,1%,10
COc1cccc2cc(C(=O)Nc3cccc(C)n3)c(=O)oc12,-8%,-2%,/,77*,0%,66*
COC(=O)[C@@]1(C)[C@H]2C(=O)N(Cc3ccccc3)C(=O)[C@H]2[C@H]2CN(C)C(=NC3CCCCC3)N21,/,/,/,/,-5%,/
Cc1c(N(C)C(=O)C2CCCN2S(=O)(=O)c2ccccc2)c(=O)n(-c2ccccc2)n1C (stereo not given),2.3µM*,-2%,1%,1,1%,2
Cc1cccc(NC(=O)C2c3ccccc3Oc3ccccc32)n1,31%,-49%,?,11,-5%,18
COC(=O)c1cc(F)c(S(=O)(=O)N2CCN(S(=O)(=O)c3ccc4c(c3)OCCO4)CC2)cc1F,/,/,/,-9,/,-5
O=C(Nc1nc(=S)ss1)c1c(F)cccc1F,46%,-1%,61%,-3,-6%,6
Cc1cc(C)cc(OCC(=O)Nc2ccc(N3CCCCC3)cc2)c1,4%,/,-5%,/,-3%,/
COc1cccc(N(C(=O)Cn2nnc(-c3ccc(Cl)cc3)n2)C(C(=O)NCC2CCCO2)c2ccc(C)cc2)c1 (stereo not given),?,4%,-17%,-3,0%,-14
COC(=O)c1ccc(CSc2nc3c(cnn3-c3ccc(F)cc3)c(=O)[nH]2)o1,?,8%,13%,-3,-10%,9
CC1CCCN(c2ncnc3c2cnn3-c2ccccc2)C1 (stereo not given),96%,-38%,84%,20*,-3%,50
COc1ccc(N=C2S/C(=C\c3ccc(C)o3)C(=O)N2CC(C)C)cc1,3.3µM*,1%,/,8,9%,-3
CC(=O)Nc1ccc(CN2CCCCCC2)cc1,0%,-2%,13%,0,-1%,-6
COc1ccc(-c2csc(Nc3cc(C)ccn3)n2)cc1C,-18%,6%,?,62*,1%,120*
Cc1cccc(C)c1NC(=S)NN(Cc1ccccc1)c1ccccc1,4.7µM*,13%,/,-4,14%,-4
C/C(=N/NC(=O)CSCc1ccc(Cl)cc1)c1cccc(NC(=O)c2ccccc2)c1,28%,-60%,/,8,5%,1
O=C(N/N=C/c1ccc(COc2ccc(Br)cc2)o1)c1ccco1,-22%,5%,?,22,-9%,+
O=C(NCCc1c[nH]c2ccccc12)C(=O)NCC1OCCCN1S(=O)(=O)c1ccccc1 (stereo not given),?,-6%,9.3µM*,-1,-2%,4
Cc1cc2c(s1)c1cnn(Cc3ccc(C(F)(F)F)cc3F)c(=O)c1n2C,/,/,/,-6,/,-8
COc1ccc(OCc2nn3c(-c4ccco4)nnc3s2)cc1,/,-65%,-28%,7,-3%,12
Cc1cccc(NS(=O)(=O)c2cc3c(cc2C)n(C)c(=O)c(=O)n3C)c1,13µM*,12%,?,2,4%,-8
COc1cccc(C(=O)N2CCN(Cc3nc(CC4CC4)no3)CC2)c1,18%,-1%,10%,-1,4%,21
COc1ccccc1-c1nnc(SCC(=O)N2CCCC2)o1,268%,-3%,18%,9,-18%,40*
SMILES,Pf growth 96h,NS1 inh,Pf growth 48h,Cycloheximide cs,SARS PLP yeast,Shiga toxin inh
Cc1nnc(NC(=O)c2ccc3c(c2)OCO3)s1,-1%,-2%,197%,39*,-1%,56*
O=C(O)c1ccccc1-c1ccc(C=C2C(=O)N(c3ccccc3)C(=S)N(c3ccccc3)C2=O)o1,12µM*,22%,24%,12,0%,/
Cc1ccc(Cn2cnc3sc4c(c3c2=O)CCC4)c(C)c1,1.9µM*,0%,?,-1,0%,-2
CC(C)CC(=O)NC(Nc1ccccc1F)C(Cl)(Cl)Cl (stereo not given),10µM*,-21%,-5%,-3,4%,-10
CC(C)[C@H](CO)N(Cc1cccc(F)c1)c1nc(Nc2cccc(Cl)c2)c2ncn(C(C)C)c2n1,?,?,12µM*,9,2%,20
CCCCN1C=C(C(=O)OC)C(c2ccccc2C(F)(F)F)C(C(=O)OC)=C1,0.52µM*,-1%,/,-2,9%,-23
CCCOc1ccc(C2CC(=O)NC2=O)cc1 (stereo not given),43%,5%,10%,-4,0%,24
Cc1ccccc1CN(C)C(C)C(=O)Nc1ccccc1F (stereo not given),30%,/,?,3,-4%,-9
COc1ccc(C(C(=O)NC2CCCCC2)N(C(=O)CCCC(=O)Nc2ccccn2)c2ccc3c(c2)OCCO3)cc1 (stereo not given),9.3µM*,?,?,1,1%,2
C/C(=N\NC(=S)NC(C)C)c1ccc(Cl)s1,?,-30%,-29%,16,?,24
COc1ccc(Nc2nc(-c3cccs3)nc3ccccc23)cc1,0%,12%,-14%,7,-52%,12
Cc1ccccc1OCCCCn1c(CO)nc2ccccc21,?,/,?,-3,-3%,-3
CCC(=C(c1ccc(OC)cc1)c1ccc(OC)cc1)c1cn(CC(O)CN(CCO)CCO)c2ccccc12 (stereo not given),?,/,9.3µM*,-3,3%,-5
COc1ccc(C)cc1S(=O)(=O)N(C)CC(=O)Nc1ccc2c(c1)OCO2,?,-12%,-11%,10,-3%,0
Cc1cccc(N(C(=O)c2snc(C(N)=O)c2N)C(C(=O)NCC2CCCO2)c2ccc(N(C)C)cc2)c1 (stereo not given),40%,13%,13µM*,-5,14%,2
COc1ccc(C(=O)Nc2ccccc2C(=O)Nc2cccnc2)cc1,69%,-2%,5%,14,-6%,49*
CN(C(=O)COC(=O)c1ccccc1NCCO)C1CCS(=O)(=O)C1 (stereo not given),0%,/,-19%,/,-6%,/
N#C/C(=C(/O)CSc1ccccn1)c1nc2ccccc2s1,-5%,17%,73%,25*,0%,47
CC(C(=O)Nc1cccc([N+](=O)[O-])c1)[n+]1ccccc1 (stereo not given),-43%,6%,17%,0,-2%,12
O=C(Nc1ccc(O)cc1)c1ccccc1OCc1ccccc1,?,-12%,?,12,1%,-1
CCOc1ccc(OCc2ccc(C(=O)NCc3ccncc3)o2)cc1,-4%,-2%,3%,17*,-1%,26
CCOC(=O)Cc1nnc(Nc2ccc(C)cc2C)c2ccccc12,4.7µM*,12%,2%,-4,20%,-13
